The campaign covered roughly 4,400 compounds. About 390 (8.9%) showed an effect of 50% or more. The full list was thinned out, with strong results kept by preference.

The test system of the assay is Trypanosoma brucei. The assay can be described thus: DNDI: Inhibition of Human African Trypanosomiasis, SBRI 427, in vitro at 2 ug.mL-1. The assay is classed as functional.
For the molecule `CC(C)(C)COc1ncccc1/C(=N/O)NCc1ccccc1`, the % inhibition (usually the change of the read-out against control, counted positive when it falls) is given as 17%.

`COc1cccc(CN/C(=N\O)c2ccc(Oc3ccc4oc5ccccc5c4c3)nc2)c1`: the “% inhibition” value was 16%.

With `COc1ccc(Oc2ncccc2/C(=N/O)NCC(C)(C)C)cc1`, the “% inhibition” value came to 98%.

Turning to `Cc1ccc(/C(=N/O)NCCN2CCOCC2)c(Oc2cccc3ccccc23)n1`, the “% inhibition” value is -6%.

Turning to `CCOc1ccccc1CN/C(=N\O)c1cccnc1Oc1c(F)cccc1F`, the “% inhibition” value is recorded as 41%.

For `O/N=C(\NCc1cccs1)c1ccc(Oc2cccc3c2CCCC3)nc1`, the “% inhibition” value is 4%.

Regarding `c1cncc(CN(Cc2cccnc2)Cc2coc(-c3cccc4ccccc34)n2)c1`, the “% inhibition” value was 47%.

On to `CN(C)CCN(Cc1ccccc1)Cc1coc(-c2cccc(F)c2)n1`, for which the “% inhibition” value was determined as -25%.

Take `O/N=C(/c1ccnc(Oc2ccc(F)c(Cl)c2)c1)N1CCSC1`: the “% inhibition” value is listed as -2%.

With `CC(C)c1ccc(N/C(=N\O)c2ccc(Oc3ccc4oc5ccccc5c4c3)nc2)cc1`, the “% inhibition” value turned out to be 25%.

Turning to `COc1cc(CNCc2coc(-c3ccc(C(F)(F)F)cc3)n2)cc(OC)c1`, the “% inhibition” value is -1%.

As to `COCC(C)N/C(=N\O)c1ccnc(Oc2ccc(SC)cc2)c1` (centres undefined), the “% inhibition” value is reported as 86%.

On to `CC(C)c1ccc(Oc2ncccc2/C(=N/O)NCc2ccco2)cc1`, for which the “% inhibition” value is 96%.

Turning to `Fc1ccc(N2CCN(Cc3coc(-c4ccc(Cl)cc4Cl)n3)CC2)cc1`, the “% inhibition” value is recorded as 14%.

Consider `Cc1ccc(/C(=N/O)NCC2CCCO2)c(Oc2ccc(F)c(Cl)c2)n1` (centres undefined), for which the “% inhibition” value is on record as 42%.

As for `c1coc(-c2nc(CN3CCCCCC3)co2)c1`, the “% inhibition” value was 16%.

On to `CCc1ccc(Oc2ncccc2/C(=N/O)N2CCN(C)CC2)cc1`, for which the “% inhibition” value is listed as -4%.

On to `Cc1ccc(N2CCN(Cc3coc(-c4ccccc4F)n3)CC2)c(C)c1`, for which the “% inhibition” value was -17%.

`CCC(CC)NCc1coc(-c2ccccc2Cl)n1`: the “% inhibition” value amounted to -8%.

`O/N=C(\NC1CCc2ccccc21)c1cccnc1Oc1ccc(F)cc1Cl` (centres undefined): the “% inhibition” value is recorded as 9%.

On to `Cc1ccc(/C(=N/O)N2CCCc3ccccc32)c(Oc2ccc3ccccc3c2)n1`, for which the “% inhibition” value stood at 15%.

Consider `CSc1ccccc1Oc1ncccc1/C(=N/O)N1CCOCC1`, for which the “% inhibition” value stood at 8%.

For `COCCN(/C(=N\O)c1ccnc(Oc2ccc(Cl)cc2)c1)C(C)C`, the “% inhibition” value is listed as 28%.

On to `COc1ccc(Oc2nc(C)ccc2/C(=N/O)NCc2ccc(C)o2)cc1`, for which the “% inhibition” value amounted to 16%.

On to `CC1(C)Cc2cccc(Oc3ccc(/C(=N/O)NC4CCc5ccccc54)cn3)c2O1` (centres undefined), for which the “% inhibition” value worked out at 10%.

For the molecule `COc1ccc(Oc2ncccc2/C(=N/O)N2CCN(C3CCCC3)CC2)cc1`, the “% inhibition” value is listed as -12%.

`CCCN(CC1CC1)/C(=N\O)c1cccnc1Oc1ccccc1OC`: the “% inhibition” value was determined as 24%.

`c1ccc2c(-c3nc(CNCCCN4CCOCC4)co3)cccc2c1`: the “% inhibition” value was 30%.

As for `CCC(C)(C)N/C(=N\O)c1ccc(C)nc1Oc1cccc(C)c1`, the “% inhibition” value came to 19%.

Consider `O/N=C(\NCc1cccs1)c1ccc(Oc2ccc3ccccc3c2)nc1`, for which the “% inhibition” value is -9%.

As for `CCOc1cccc(-c2nc(CN3CCN(c4ccccc4)CC3)co2)c1`, the “% inhibition” value is 17%.

Regarding `Cc1ccc(-c2nc(CNC(C)CC(C)C)co2)cc1` (centres undefined), the “% inhibition” value is 4%.

Take `Cc1ccc(Oc2nc(C)ccc2/C(=N/O)NC2CCCCC2)c(C)c1`: the “% inhibition” value amounted to 100%.

With `C=CCN(CC=C)Cc1coc(-c2cccs2)n1`, the “% inhibition” value is listed as -3%.

On to `Cc1ccc(Oc2ncccc2/C(N)=N/O)cc1`, for which the “% inhibition” value turned out to be 21%.

As for `Cc1ccc(/C(=N/O)NC2CCc3ccccc32)c(Oc2ccc(F)c(F)c2)n1` (centres undefined), the “% inhibition” value is listed as 20%.

Take `O/N=C(\NCC1CCCO1)c1ccc(Oc2c(F)c(F)cc(F)c2F)nc1` (centres undefined): the “% inhibition” value came to 25%.

Regarding `COc1cccc(-c2nc(CN3CCCCCCC3)co2)c1`, the “% inhibition” value was determined as 31%.

Consider `CN(C)CCN(C)Cc1coc(-c2ccc(O)cc2)n1`, for which the “% inhibition” value came to 7%.

Turning to `Cc1cn(Cc2coc(-c3ccccc3Br)n2)c(C)n1`, the “% inhibition” value is on record as 25%.

In the case of `CCCc1nccn1Cc1coc(-c2ccc(Cl)cc2Cl)n1`, the “% inhibition” value stood at 50%.

Turning to `CN(/C(=N\O)c1ccc(Oc2c(F)c(F)cc(F)c2F)nc1)C1CCCCC1`, the “% inhibition” value is reported as 21%.

Take `CN(/C(=N\O)c1cccnc1OCc1cccc(F)c1)C1CCCCC1`: the “% inhibition” value came to -3%.

For the molecule `Cc1ccc(/C(N)=N/O)c(Oc2cccc(C(C)C)c2)n1`, the “% inhibition” value was 57%.

On to `Cc1cccc(Oc2ccc(/C(=N/O)NC(C)C)cn2)c1`, for which the “% inhibition” value is 8%.

For the molecule `Oc1ccc(-c2nc(CN3CCCCCC3)co2)cc1`, the “% inhibition” value was determined as 9%.

On to `CCOc1ccccc1-c1nc(CN2CCN(c3cccc(C)c3)C(C)C2)co1` (centres undefined), for which the “% inhibition” value is -6%.

For the molecule `O/N=C(\NCC1CC1)c1cccnc1Oc1ccc(F)cc1`, the “% inhibition” value turned out to be 97%.

With `CCOc1ccccc1CN/C(=N\O)c1cccnc1Oc1ccc(Cl)cc1`, the “% inhibition” value was determined as 87%.

For `O/N=C(\NCc1cccs1)c1ccc(Oc2c(F)c(F)cc(F)c2F)nc1`, the “% inhibition” value is reported as 1%.

Consider `COc1cc(C)ccc1Oc1nc(C)ccc1/C(=N/O)NCc1ccccn1`, for which the “% inhibition” value is -7%.

Take `CC1CCC(C)N1/C(=N\O)c1cccnc1Oc1ccc(F)cc1Cl` (centres undefined): the “% inhibition” value is reported as 24%.

As for `COc1ccc(NCc2coc(-c3cccc(F)c3)n2)cc1`, the “% inhibition” value is on record as 14%.

With `CCN1CCN(Cc2coc(-c3ccc(Cl)cc3Cl)n2)CC1`, the “% inhibition” value is listed as 22%.

Take `COc1ccccc1CN/C(=N\O)c1cccnc1Oc1cccc2ccccc12`: the “% inhibition” value came to 0%.

As to `C=CCN(C)Cc1coc(-c2cccc(OC)c2)n1`, the “% inhibition” value is reported as 27%.

`CCN(CC)Cc1coc(-c2ccc(C)cc2)n1`: the “% inhibition” value is given as 1%.

Take `COc1cc(C)ccc1Oc1nc(C)ccc1/C(=N/O)NCc1cc(F)cc(F)c1`: the “% inhibition” value worked out at 98%.

As to `COc1ccc(CNCc2coc(-c3ccccc3Br)n2)c(OC)c1`, the “% inhibition” value was found to be -13%.

`O/N=C(/c1cccnc1OCc1ccccc1F)n1ccnc1`: the “% inhibition” value was -10%.

As to `O/N=C(\NCC1CCCCC1)c1ccc(Oc2c(F)c(F)cc(F)c2F)nc1`, the “% inhibition” value is 40%.

Consider `COc1ccc(CN/C(=N\O)c2cccnc2Oc2ccc3c(c2)CCCC3)cc1`, for which the “% inhibition” value amounted to 8%.

Turning to `CN(Cc1ccco1)/C(=N\O)c1ccc(Oc2cc(Cl)ccc2Cl)nc1`, the “% inhibition” value is recorded as -12%.

For `COc1ccccc1CN/C(=N\O)c1cccnc1Oc1ccc(C(C)C)cc1`, the “% inhibition” value is on record as -4%.

Consider `Cc1ccccc1-c1nc(CNC(C)C2CCCCC2)co1` (centres undefined), for which the “% inhibition” value stood at 23%.

Take `CCOc1ccccc1-c1nc(CNCc2ccc(C(C)(C)C)cc2)co1`: the “% inhibition” value turned out to be 6%.

`CCCN/C(=N\O)c1cccnc1Oc1ccc2ccccc2c1`: the “% inhibition” value is 25%.

Take `COc1cc(C)ccc1Oc1nc(C)ccc1/C(=N/O)NCc1c(F)cccc1F`: the “% inhibition” value was found to be 95%.

On to `COc1ccc(Oc2nc(C)ccc2/C(=N/O)NCCN2CCCC2)cc1`, for which the “% inhibition” value was found to be -2%.

For the molecule `Cc1ccc(C(C)NCc2coc(-c3cccc4ccccc34)n2)cc1` (centres undefined), the “% inhibition” value is on record as -2%.

Turning to `COc1cccc(-c2nc(Cn3ccnc3C)co2)c1`, the “% inhibition” value is given as 31%.

Regarding `CCOc1cccc(-c2nc(CN3CCN(c4cc(C)nc5ccccc45)CC3)co2)c1`, the “% inhibition” value is given as 11%.

Regarding `Cc1ccccc1-c1nc(CN(C)C2CCN(Cc3ccccc3)C2)co1` (centres undefined), the “% inhibition” value was found to be 8%.

On to `CC(C)COc1ncccc1/C(=N/O)N1CCC2CCCCC2C1` (centres undefined), for which the “% inhibition” value came to -17%.

Take `CCC(CC)N/C(=N\O)c1cccnc1OCc1ccccc1`: the “% inhibition” value is given as 94%.

Turning to `COc1ccc(Oc2ncccc2/C(=N/O)NCc2cc(C)cc(C)c2)cc1`, the “% inhibition” value amounted to 79%.

On to `Cc1ccc(/C(=N/O)NCC2CCCCC2)c(OCc2ccccn2)n1`, for which the “% inhibition” value was 43%.

`Cc1ccc(/C(=N/O)N2CCCCC2)c(Oc2ccc(F)cc2)n1`: the “% inhibition” value is 24%.

Regarding `c1coc(-c2nc(CN3CCN(Cc4ccc5c(c4)OCO5)CC3)co2)c1`, the “% inhibition” value is given as -2%.

Turning to `CCC(CC)N/C(=N\O)c1ccc(Oc2ccc(Cl)cc2)nc1`, the “% inhibition” value turned out to be 96%.

As to `Cc1ccc(CN/C(=N\O)c2cccnc2Oc2c(F)cccc2F)o1`, the “% inhibition” value came out at 0%.

On to `Cc1ccc(/C(=N/O)N(C)C2CCCCC2)c(Oc2cccc(F)c2)n1`, for which the “% inhibition” value is recorded as 10%.

Regarding `Cc1ccc(/C(=N/O)NC2CCCC2)c(Oc2cc(Cl)ccc2Cl)n1`, the “% inhibition” value was 100%.

As for `COc1ccc(Oc2cc(/C(=N/O)N3CCN(c4ccccc4)CC3)ccn2)cc1`, the “% inhibition” value is listed as 22%.

Take `CN(/C(=N\O)c1ccnc(Oc2cccc3c2CCCC3)c1)C1CCCCC1`: the “% inhibition” value was determined as 14%.

As to `CC(CNCc1coc(-c2ccccc2Cl)n1)c1ccccc1` (centres undefined), the “% inhibition” value is given as -5%.

Regarding `Cc1ccc(/C(=N/O)N2CCCN(C)CC2)c(Oc2cc(Cl)ccc2Cl)n1`, the “% inhibition” value was found to be 55%.

With `CCC(CC)N/C(=N\O)c1ccc(Oc2ccc3ccccc3c2)nc1`, the “% inhibition” value came to 32%.

On to `CC(C)c1ccc(N/C(=N\O)c2cccnc2Oc2ccc(Cl)cc2)cc1`, for which the “% inhibition” value is 11%.

For `Cc1cn(/C(=N\O)c2cccnc2Oc2c(F)cccc2F)cn1`, the “% inhibition” value is recorded as -7%.

Regarding `COc1ccccc1Oc1ncccc1/C(=N/O)Nc1ccccc1`, the “% inhibition” value came out at 62%.

`Cc1cccc(-c2nc(CNCCCn3ccnc3)co2)c1`: the “% inhibition” value was -8%.

Regarding `CCOc1ccccc1CNCc1coc(-c2cccs2)n1`, the “% inhibition” value is given as -4%.

For the molecule `CC(=O)c1ccc(N2CCN(Cc3coc(-c4ccc(F)cc4)n3)CC2)cc1`, the “% inhibition” value is given as -5%.

Turning to `COc1cc(-c2nc(CNC3CCc4ccccc43)co2)cc(OC)c1OC` (centres undefined), the “% inhibition” value is 28%.

Take `CC(NCc1coc(-c2cccc3ccccc23)n1)c1ccccc1` (centres undefined): the “% inhibition” value is given as 26%.

For the molecule `COc1cc(CNCc2coc(-c3cccs3)n2)cc(OC)c1`, the “% inhibition” value is reported as -7%.

With `CCOc1ccc(-c2nc(CNCC(C)(C)CN(C)C)co2)cc1`, the “% inhibition” value is given as 39%.

For `CCC(C)(C)N/C(=N\O)c1ccc(C)nc1Oc1ccc(Cl)cc1`, the “% inhibition” value came out at -12%.

As to `Cc1cc(C)cc(CN/C(=N\O)c2cccnc2Oc2c(F)c(F)cc(F)c2F)c1`, the “% inhibition” value is -3%.

`O/N=C(\NC1CCc2ccccc21)c1ccc(Oc2ccc(-n3ccnc3)cc2)nc1` (centres undefined): the “% inhibition” value was -1%.

With `Brc1ccccc1-c1nc(CNC2CCCCCC2)co1`, the “% inhibition” value came out at -20%.

For the molecule `Cc1cc(C)cc(CN/C(=N\O)c2cccnc2OCc2ccccc2F)c1`, the “% inhibition” value was 83%.

In the case of `CCOc1ccc(Oc2cc(/C(=N/O)NCc3ccc(C)o3)ccn2)cc1`, the “% inhibition” value was determined as 24%.

For the origin of these results see ChEMBL document CHEMBL1857833, “Screening and optimization of specific chemical series against human African Trypanosomiasis (HAT)”.
